From PubChem
GDH-TPI counter – GDH-TPI coupling enzyme inhibitors, primary screen, artefact control for M. tuberculosis FBA inhibitor project, biochemical, absorbance, full deck. GDH-TPI coupled enzyme counterscreen, NADH absorbance. inhibition, % at 4.8 µM. hit rate 1.2% among 360,000. AID 588335, 2011;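 note: 0% = DMSO wells and 100% = wells lacking the enzyme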
MazF activator – activators of E. coli MazEF toxin-antitoxin RNase, primary screen, biochemical, fluorescence, uHTS | Endoribonuclease toxin MazF (Escherichia coli (strain K12)), P0AE70 | FAM/BHQ RNA-DNA oligo cleavage fluorescence, 5 h | activation, % at 20 µM | hit rate 0.32% among 350,000 | AID 504720, 2011; in the data active = activation above about 50%
CCHF vOTU inh-1 – CCHFV vOTU protease inhibitors, primary screen, biochemical, Pep-AMC substrate, fluorescence; hit rate 0.55% among 370,000; inhibition, % at 11.5 µM; Crimean-Congo hemorrhagic fever virus L polyprotein viral ovarian tumor (vOTU) protease …; AID 651958, 2012; note: 0% = vehicle wells with enzyme and 100% = no enzyme wells
Mtb bLac sens – beta-lactam sensitization of Mtb H37Rv, H37Rv. M. tuberculosis H37Rv growth with meropenem, percent inhibition. inhibition, % at 25 µM. hit rate 0.27% among 330,000. AID 434955, 2010; call rule not given here;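 note: growth measured after seven days incubation then overnight dye step; 0% = bacteria only wells and 100% = bacteria with antibiotic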
Mtb FBA inh – Mtb FBA enzyme inhibitors, primary screen, biochemical, fluorescence, strain H37Rv. hit rate 2.3% among 360,000. inhibition, % at 1 µM. Fructose-bisphosphate aldolase (Mycobacterium tuberculosis (strain ATCC 25618 / H37Rv)), …. purified M. tuberculosis FBA, fluorescence read-out; in the data active = inhibition above about 27%;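 note: 0% = vehicle and 100% = reference inhibitor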
Target sequence (P9WQA3 whole entry, looked up): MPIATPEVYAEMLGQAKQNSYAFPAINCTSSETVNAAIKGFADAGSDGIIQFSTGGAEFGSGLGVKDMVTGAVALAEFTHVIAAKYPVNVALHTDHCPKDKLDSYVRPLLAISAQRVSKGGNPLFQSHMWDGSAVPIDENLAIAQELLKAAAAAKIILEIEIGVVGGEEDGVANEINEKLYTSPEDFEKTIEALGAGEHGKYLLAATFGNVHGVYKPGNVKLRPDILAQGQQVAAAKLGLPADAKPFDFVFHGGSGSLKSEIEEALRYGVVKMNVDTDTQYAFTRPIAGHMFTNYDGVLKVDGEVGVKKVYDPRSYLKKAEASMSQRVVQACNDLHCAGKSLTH
CCHF vOTU inh-2 – CCHFV vOTU protease inhibitors, confirmation, biochemical, Pep-AMC substrate, fluorescence | shares compounds with CCHF vOTU inh-1 | Recombinant CCHFV vOTU | inhibition, % at 11.5 µM | hit rate 17% among 1,900 | AID 686976, 2013
* marks the source's active call; other numbers are inactive results. Compounds with a hit are over-represented: about 4% of the library has one in this group of screens. Cut-off read from the data, not from the text of the source, unless noted: active = inhibition above about 30%; inactive = the rest.

For CN(CC(=O)Nc1ccc(F)cc1)C(=O)COC(=O)c1ccccc1 the results were GDH-TPI counter -7.9, MazF activator 1.4, CCHF vOTU inh-1 29.9*, Mtb bLac sens -10.9, Mtb FBA inh 1.1 and CCHF vOTU inh-2 -2.1.
COCCCNC(=O)C[C@H]1C[C@@]2(C(=O)OC)C(=C[C@H](C3CCCC3)O[C@@H]2C)N(Cc2ccco2)C1=O was read as CCHF vOTU inh-1 -5.9.
CCC(NS(=O)(=O)c1ccc2c(c1)NC(=O)C(C)C(=O)N2)c1cccs1 (stereo not given) was read as GDH-TPI counter 3.3, MazF activator -4.4, CCHF vOTU inh-1 -1.2, Mtb bLac sens 1.0 and Mtb FBA inh 2.5.
Screening CN(CCCOC(=O)c1occ2ccccc12)C1CN(Cc2cn(Cc3ccccc3Cl)nn2)S(=O)(=O)C1 (stereo not given) returned CCHF vOTU inh-1 4.7.
Screening O=C(O)CSc1cc(NS(=O)(=O)c2ccc(Br)cc2)c2ccccc2c1O returned GDH-TPI counter -0.4, MazF activator -32.7, CCHF vOTU inh-1 114.2*, Mtb bLac sens 8.3, Mtb FBA inh 3.3 and CCHF vOTU inh-2 104.0*.
For CC1CCC(C(C)C)C2=C1C(C#N)(C#N)C(C#N)(C#N)C(c1ccccc1)N2 (stereo not given) the results were GDH-TPI counter 8.6, MazF activator 10.2, CCHF vOTU inh-1 0.5, Mtb bLac sens 3.3 and Mtb FBA inh 8.4.
Screening CCOC(=O)C1=CCN(S(=O)(=O)c2ccc(Br)cc2)C1c1cccc(Br)c1 (stereo not given) returned CCHF vOTU inh-1 -0.4.
`COC(=O)[C@]12C[C@H](CC(=O)N3CCCCC3)C(=O)N(Cc3cccc4ccccc34)C1=C[C@H](C1CCCC1)O[C@@H]2C` gave CCHF vOTU inh-1 6.7.
COc1ccc(C(=O)c2ccccc2)c(O)c1 was read as GDH-TPI counter 9.0, MazF activator -7.5, CCHF vOTU inh-1 -0.2, Mtb bLac sens 7.5 and Mtb FBA inh 1.3.
`O=S(=O)(Nc1ccc(O)c2ncccc12)c1ccccc1F` gave GDH-TPI counter 10.3, CCHF vOTU inh-1 62.0*, Mtb FBA inh 2.2 and CCHF vOTU inh-2 19.1.
Cc1ccc(NC(=O)OC2CC3CC2[C@H]2CCCCN2C3)cc1 (stereo not given in full) was read as CCHF vOTU inh-1 -2.7.
CC(C)NC1=C(Cl)C(=O)c2ccccc2C1=O was read as GDH-TPI counter 10.8, MazF activator 8.3, CCHF vOTU inh-1 59.4*, Mtb bLac sens -3.2, Mtb FBA inh -0.5 and CCHF vOTU inh-2 59.5*.
CC[C@H](CO)Oc1cc(NCc2cccc(N)c2)c2ncn(C(C)C)c2c1 was read as CCHF vOTU inh-1 75.3* and CCHF vOTU inh-2 56.8*.
Screening O=C(NCc1ccncc1)C1Cc2c(-c3ccccc3Oc3ccccc3)ccnc2O1 (stereo not given) returned GDH-TPI counter 6.2, CCHF vOTU inh-1 32.2*, Mtb FBA inh 0.7 and CCHF vOTU inh-2 -14.3.
For COc1ccc2ccccc2c1C1CC(=O)N2CN(Cc3ccco3)CSC2=C1C#N (stereo not given) the results were GDH-TPI counter 13.9, MazF activator 3.2, CCHF vOTU inh-1 33.2*, Mtb bLac sens -3.6, Mtb FBA inh -2.4 and CCHF vOTU inh-2 22.4.
COC(=O)C1CN(C2CCCC2)CCS(=O)(=O)N1Cc1cn(Cc2ccc(F)cc2)nn1 (stereo not given) was read as CCHF vOTU inh-1 0.6.
